High-throughput results (PubChem BioAssay)
A selection: hits, their analogues and other compounds. The true share with any hit is near 1.1%.
TRPV1 PAM: enhances activation of the human vanilloid receptor TRPV1; Q8NER1; TRPV1-expressing cells, Fluo-8 calcium influx, capsaicin EC20 potentiation; potentiation, % at 8.33 µM; 320,000 compounds, 0.02% hits; in the data active means potentiation above about 80%; inconclusive means between about 30% and that limit; further: 0% is about no effect
Target sequence (Q8NER1 whole entry, looked up): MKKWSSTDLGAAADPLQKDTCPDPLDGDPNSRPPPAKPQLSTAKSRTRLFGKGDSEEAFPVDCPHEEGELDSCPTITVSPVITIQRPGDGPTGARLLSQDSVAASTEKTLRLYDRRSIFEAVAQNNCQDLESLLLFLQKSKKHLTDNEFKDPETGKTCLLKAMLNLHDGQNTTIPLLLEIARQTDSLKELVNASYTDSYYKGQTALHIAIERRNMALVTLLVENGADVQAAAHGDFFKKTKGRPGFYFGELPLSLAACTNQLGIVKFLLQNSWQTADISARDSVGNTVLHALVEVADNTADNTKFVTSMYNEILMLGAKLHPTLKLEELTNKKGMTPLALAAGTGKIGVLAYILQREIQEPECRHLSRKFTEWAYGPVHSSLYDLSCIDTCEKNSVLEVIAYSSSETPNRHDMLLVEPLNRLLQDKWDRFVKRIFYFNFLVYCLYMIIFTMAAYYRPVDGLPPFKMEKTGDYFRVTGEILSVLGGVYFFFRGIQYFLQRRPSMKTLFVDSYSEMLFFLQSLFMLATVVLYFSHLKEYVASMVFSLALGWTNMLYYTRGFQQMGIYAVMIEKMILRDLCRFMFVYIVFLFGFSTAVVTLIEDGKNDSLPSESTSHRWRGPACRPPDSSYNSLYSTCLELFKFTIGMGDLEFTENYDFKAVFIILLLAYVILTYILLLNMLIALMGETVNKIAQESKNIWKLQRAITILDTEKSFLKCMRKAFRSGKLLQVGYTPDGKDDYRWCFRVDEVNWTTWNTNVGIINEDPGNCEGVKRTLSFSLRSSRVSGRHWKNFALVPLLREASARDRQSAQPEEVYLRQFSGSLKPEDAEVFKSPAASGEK
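Cells expressing TRPV1 were dye-loaded with Fluo-8 and read kinetically: 10 s baseline, 3 min after compound (agonist portion), then 2 min after EC20 capsaicin (allosteric enhancer portion). Calcium-bound dye fluorescence at 480/520 nm.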
gsp antagonist: antagonizes gsp, the McCune-Albright syndrome mutation. gsp-mutant cells, cAMP HTRF, 30 min. Potency, µM (top dose mostly 76.9 µM), for the others: top-dose activity change, negative = inhibition, usual class: inhibitors. 340,000 compounds, 0.4% hits; calls by dose curve; cell line not stated here;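 further: intracellular cAMP measured with PDE inhibitor Ro 20-1724 present during compound exposure; potency means the concentration at half of the fitted maximal effect; on the % scale 0 is the no-effect control and ±100 the full control effect; nearly all actives have a fitted effect of over 65% in size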
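HTRF cAMP read-out (cAMP-d2 plus anti-cAMP antibody-K in lysis buffer, 30 min RT). Before lysis, cells are exposed to compounds with […] for 30 min at 37C in DPBS containing Ca/Mg, BSA and Tween 20.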
RXFP1 antag: RXFP1 (human) relaxin receptor antagonism; Q9HBX9; HEK293-RXFP1, relaxin-stimulated cAMP HTRF, 30 min; stronger effect = lower value; activity change, negative = inhibition, % at 57.5 µM; 350,000 compounds, 0.59% hits; AID 1259400;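 active means activity change of -60% or lower, but not beyond a set lower limit; inconclusive means change between -60% and -40%, or beyond the set limit; inactive means change above -40%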; further: on the % scale 0 is the no-effect control and ±100 the full control effect
gsp ag: agonists of gsp mutant (McCune-Albright syndrome); gsp mutant cells, cAMP HTRF, 30 min; AID 624287; 340,000 compounds, 0.13% hits; Potency, µM (titrated, usually from 76.9 µM), inactives show at the top dose activation (cAMP increase), most hits filed as activators; active means well fitted activation curve with a large enough effect; inconclusive means small, poorly fitted or top-dose-only effect, or another doubt; inactive means no such curve, though single readings can be large or run the other way; cell line not stated here;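 further: phosphodiesterase inhibitor Ro 20-1724 added with compounds to block cAMP breakdown; potency means the concentration at half of the fitted maximal effect; nearly all actives have a fitted effect of over 60% in size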
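Cells in DMEM/10% FBS with G418 were pretreated with compounds in DMSO plus […] (300 uM stock) for 30 min at 37C. cAMP was measured by HTRF (cAMP-d2 plus anti-cAMP antibody-K) after 30 min at room temperature.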
TRPV1 agonist: human TRPV1 agonism | Q8NER1 | TRPV1-expressing cells, Fluo-8 calcium influx, agonist mode | activation, % at 8.33 µM | 320,000 compounds, 0.19% hits | AID 540275; in the data active means activation above about 80%; inconclusive means between about 30% and that limit; further: 0% is about no effect
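TRPV1-expressing cells were cultured overnight at 35.5C and loaded with Fluo-8 calcium dye for 40 to 90 min at room temperature. After a 10 s baseline, compound was added and calcium influx was read kinetically for 3 min (ex 480/em 520 nm).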
RXFP1 agonist: activates the human relaxin receptor RXFP1; Q9HBX9; Potency, µM (doses to about 57.5 µM), inactives show at the highest dose activation, actives largely listed as activators; HEK293T-RXFP1 cAMP TR-FRET, 30 min; response scale: percent of porcine relaxin response, buffer zero; 370,000 compounds, 0.3% hits; active means well fitted activation curve with a large enough effect; inconclusive means small, poorly fitted or top-dose-only effect; further: potency means the concentration at half of the fitted maximal effect; on the % scale 0 is the no-effect control and ±100 the full control effect; nearly all actives have a fitted effect of over 60% in size
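HEK293 cells stably expressing RXFP1, treated 30 min at 37C with compounds plus PDE4 inhibitor Ro 20174; cAMP measured by HTRF TR-FRET. Normalized to buffer and 29 nM porcine relaxin; EC50 by Hill fit.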
* marks the source's active call; other numbers are inactive results; ? = inconclusive; . = no result shown; [ ] = dose if it differs, or a comment.

SMILES	TRPV1 PAM	gsp antagonist	RXFP1 antag	gsp ag	TRPV1 agonist	RXFP1 agonist
Cc1c(Cl)cccc1NC(=O)C(CCS(C)(=O)=O)N1Cc2ccccc2C1=O (stereo not given)	.	.	5	.	.	3%
O=C1COc2ccc(S(=O)(=O)Nc3ccc(F)cc3)cc2N1	-9	-2%	33	2.2µM*	21	1%
N#Cc1c(C(F)(F)F)cc(-c2ccc(F)cc2)[nH]c1=O	0	-12%	-7	13%[15.4 µM]	3	12%
Cc1ccc(C(=O)N[C@H](C(=O)Nc2sccc2C(N)=O)C(C)C)cc1	-21	-6%	-9	-9%	?	-1%
C[C@H]1C[C@H](O)c2ccsc2S1(=O)=O	.	.	-9	.	.	.
Cc1ccc(S(=O)(=O)Nc2cc3c(cc2NCc2ccccc2)n(C)c(=O)n3C)c(C)c1	.	.	-7	.	.	6%
COc1ccc(NC(=O)CN2CCC(C(=O)c3ccc(C)cc3)CC2)c(OC)c1	8	-25%	-9	?	2	2%
O=C(CC(=O)c1ccccc1O)c1ccc(F)cc1	6	40µM*	-35	?	?	4%
CC(C)OC(=O)CNc1n[nH]c(=S)[nH]c1=O	-42	.	-39	36%[15.4 µM]	-3	5µM*
Cc1cccc(OCC(=O)N/N=C/C=C/c2ccco2)c1	26	2%	?	-18%	-3	1%
Cc1cccc(N=C2NC(=O)/C(=C/C=C/c3ccco3)S2)c1	23	-1%	-73*	2%	-1	0%
COc1cc(CNc2ccc3[nH]c(=O)[nH]c3c2)ccc1OCc1c(F)cccc1Cl	-9	-18%	-28	15%[15.4 µM]	90*	2%
COc1ccc(C(C)(C)C)cc1NC(=O)c1ccc2ncsc2c1	-3	-22%	-25	3%[15.4 µM]	23	2%
CC(C)(C)C(=O)COC(=O)c1cc(-c2ccncc2)nc2ccccc12	-9	-14%	-67*	-7%[15.4 µM]	22	4%
CCOC(=O)N1CCN(c2ccc(C(=O)c3ccccc3)cc2F)CC1	-20	32µM*	-5	-16%	?	1%
CCOC(=O)CCCCC(=O)c1[nH]c(=O)[nH]c1CSc1nc(C)cc(C)n1	-12	1%	-2	?	1	5%
O=C(N/N=C1\CCCCc2ccccc21)c1ccccn1	-4	-1%	-65*	5%[15.4 µM]	4	1%
COC(=O)N/N=C/c1cccc(OCCSc2ccc(Cl)cc2)c1	?	-35%	-62*	3%[15.4 µM]	-6	2%
COc1cc(OC)cc(C(=O)NCCN2C(=O)S/C(=C\c3cccs3)C2=O)c1	11	28µM*	0	-65%	0	-3%
O=[N+]([O-])c1cccc(N/N=C/c2cccc(O)c2O)c1	11	-7%	-87*	6%[15.4 µM]	-1	2%
Cc1cc(C)cc(C(=O)NCC(=O)N2CCC3(CC2)NCCc2[nH]cnc23)c1	3	3%	11	-137%	3	1%
COc1ccc(C(=O)Nc2ccc3ccccc3c2)cc1	-8	7%	-3	2%	96*	1%
COc1ccc(S(=O)(=O)N(CC(=O)NCCSc2ccccc2)c2ccc(C)cc2)cc1	.	.	1	.	.	-1%
CCOc1ccc(NS(=O)(=O)c2ccc(NC(=S)NC(C)=O)cc2)cc1	-2	-14%	-70*	?	-9	1%
COc1ccccc1CNC(=O)CSc1ncc2c(n1)-c1ccc(Cl)cc1N(Cc1ccccc1)S2(=O)=O	.	.	7	.	.	4.5µM*
O=C(c1cc(O)c(O)c(O)c1)c1ccc(O)c(O)c1O	.	.	-14	.	.	.
CCNc1nc(CC)nc2c1oc1ccccc12	-20	3%	-2	24%	88*	2%
